Source: the supplement of paper PMC10849652
About 8,800 targets were measured; listed, in parts, are those with a hit and a random draw of the rest. About 0.5% of all pairs of compound and target were hits. Values without a mark were called inactive.

Legend:
Test in all cases: log2 fold change, soluble protein after heating vs DMSO (PISA); higher = thermal stabilisation; K562 lysate, 10 uM; active = over 0.2 and 3.5 SD of the protein, either way, in both replicates (recomputed)
[1] = compound: NCC(=O)Nc1ccc(-n2nc(C(F)(F)F)cc2-c2ccc3c(ccc4ccccc43)c2)cc1
In short: (§1)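 The values are log-two fold changes in thermal stability compared with solvent controls and come from duplicates. They were obtained by TMTpro 16plex LC-MS/MS, with channel sums equalised, on the supernatant after 21,000xg for 90 min. That supernatant came from crude K562 extract at 1 mg/mL protein treated with 10 μM compound for 30 min, heated for 3 min across 48°C-58°C, pooled and brought to 0.5% NP-40 at 4°C.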

[2] = compound: O=C(CCCCCCC(=O)Nc1ccccc1)NO [vorinostat]
In short: as §1

[3] = compound: O=C(O)c1ccc2c(c1)nc(Nc1cccc(Cl)c1)c1ccncc12 [silmitasertib]
In short: as §1

[4] = compound: O=C1NC(=O)C(c2cnc3ccccn23)=C1c1cn2c3c(cc(F)cc13)CN(C(=O)N1CCCCC1)CC2
In short: as §1

[5] = compound: c1cn2cc(-c3ccc4cn[nH]c4c3)nc(Nc3ccc(N4CCOCC4)cc3)c2n1 [entospletinib]
In short: as §1

Chain of UniProt Q8TBX8 (Q8TBX8 whole entry, looked up): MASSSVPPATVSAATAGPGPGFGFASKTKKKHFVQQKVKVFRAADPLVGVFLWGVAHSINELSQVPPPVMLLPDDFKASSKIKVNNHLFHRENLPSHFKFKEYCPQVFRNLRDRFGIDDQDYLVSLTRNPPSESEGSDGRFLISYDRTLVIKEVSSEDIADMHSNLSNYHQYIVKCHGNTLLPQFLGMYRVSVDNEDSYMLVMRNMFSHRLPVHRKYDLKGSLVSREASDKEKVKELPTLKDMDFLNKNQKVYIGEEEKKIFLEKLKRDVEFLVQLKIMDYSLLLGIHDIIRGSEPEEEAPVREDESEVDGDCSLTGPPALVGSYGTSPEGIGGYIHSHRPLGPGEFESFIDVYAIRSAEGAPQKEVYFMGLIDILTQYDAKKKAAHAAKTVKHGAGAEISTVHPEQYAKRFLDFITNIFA
Chain of UniProt Q9HAU0 (Q9HAU0 whole entry, looked up): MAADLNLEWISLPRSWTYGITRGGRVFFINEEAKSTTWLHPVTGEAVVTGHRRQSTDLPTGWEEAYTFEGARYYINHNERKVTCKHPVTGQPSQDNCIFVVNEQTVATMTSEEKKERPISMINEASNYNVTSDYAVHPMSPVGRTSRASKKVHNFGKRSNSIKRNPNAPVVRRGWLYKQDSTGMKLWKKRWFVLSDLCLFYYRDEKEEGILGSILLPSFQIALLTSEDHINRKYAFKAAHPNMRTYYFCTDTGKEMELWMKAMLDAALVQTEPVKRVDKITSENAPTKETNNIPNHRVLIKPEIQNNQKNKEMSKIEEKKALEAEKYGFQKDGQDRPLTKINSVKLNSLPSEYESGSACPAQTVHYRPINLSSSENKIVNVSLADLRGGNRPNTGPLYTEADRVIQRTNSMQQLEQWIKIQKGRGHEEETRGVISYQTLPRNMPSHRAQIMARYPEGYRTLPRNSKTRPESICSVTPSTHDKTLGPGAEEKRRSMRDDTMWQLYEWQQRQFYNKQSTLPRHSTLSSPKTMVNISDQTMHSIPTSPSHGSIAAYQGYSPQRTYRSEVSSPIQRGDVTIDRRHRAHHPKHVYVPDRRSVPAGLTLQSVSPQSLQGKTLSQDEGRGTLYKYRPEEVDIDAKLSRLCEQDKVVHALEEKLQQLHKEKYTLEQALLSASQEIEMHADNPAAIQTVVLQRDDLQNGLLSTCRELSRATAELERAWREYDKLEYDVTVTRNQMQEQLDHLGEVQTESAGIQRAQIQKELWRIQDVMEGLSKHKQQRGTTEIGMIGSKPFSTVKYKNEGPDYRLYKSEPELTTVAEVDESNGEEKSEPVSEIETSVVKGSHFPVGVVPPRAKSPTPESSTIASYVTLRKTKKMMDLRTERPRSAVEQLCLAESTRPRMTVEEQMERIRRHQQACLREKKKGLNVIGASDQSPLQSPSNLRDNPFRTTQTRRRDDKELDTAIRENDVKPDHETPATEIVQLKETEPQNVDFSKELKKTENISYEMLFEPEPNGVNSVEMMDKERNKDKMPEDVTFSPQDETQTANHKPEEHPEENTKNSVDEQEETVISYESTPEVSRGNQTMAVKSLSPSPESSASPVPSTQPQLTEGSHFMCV
Chain of UniProt Q8NA72 (Q8NA72 whole entry, looked up): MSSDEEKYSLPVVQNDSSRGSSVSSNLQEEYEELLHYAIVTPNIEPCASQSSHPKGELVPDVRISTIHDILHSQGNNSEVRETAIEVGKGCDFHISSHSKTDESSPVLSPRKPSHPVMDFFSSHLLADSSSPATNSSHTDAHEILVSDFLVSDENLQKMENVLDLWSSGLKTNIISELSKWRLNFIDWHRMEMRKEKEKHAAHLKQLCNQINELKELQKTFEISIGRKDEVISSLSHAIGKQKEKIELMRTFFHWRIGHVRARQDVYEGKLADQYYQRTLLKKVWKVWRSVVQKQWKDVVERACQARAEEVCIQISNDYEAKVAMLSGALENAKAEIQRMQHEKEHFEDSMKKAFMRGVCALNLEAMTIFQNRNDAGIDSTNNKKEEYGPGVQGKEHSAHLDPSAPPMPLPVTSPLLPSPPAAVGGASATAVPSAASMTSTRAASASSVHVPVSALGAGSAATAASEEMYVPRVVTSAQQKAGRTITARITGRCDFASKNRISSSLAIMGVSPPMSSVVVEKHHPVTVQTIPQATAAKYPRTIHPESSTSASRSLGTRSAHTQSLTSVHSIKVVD
Chain of UniProt O15530 (O15530 whole entry, looked up): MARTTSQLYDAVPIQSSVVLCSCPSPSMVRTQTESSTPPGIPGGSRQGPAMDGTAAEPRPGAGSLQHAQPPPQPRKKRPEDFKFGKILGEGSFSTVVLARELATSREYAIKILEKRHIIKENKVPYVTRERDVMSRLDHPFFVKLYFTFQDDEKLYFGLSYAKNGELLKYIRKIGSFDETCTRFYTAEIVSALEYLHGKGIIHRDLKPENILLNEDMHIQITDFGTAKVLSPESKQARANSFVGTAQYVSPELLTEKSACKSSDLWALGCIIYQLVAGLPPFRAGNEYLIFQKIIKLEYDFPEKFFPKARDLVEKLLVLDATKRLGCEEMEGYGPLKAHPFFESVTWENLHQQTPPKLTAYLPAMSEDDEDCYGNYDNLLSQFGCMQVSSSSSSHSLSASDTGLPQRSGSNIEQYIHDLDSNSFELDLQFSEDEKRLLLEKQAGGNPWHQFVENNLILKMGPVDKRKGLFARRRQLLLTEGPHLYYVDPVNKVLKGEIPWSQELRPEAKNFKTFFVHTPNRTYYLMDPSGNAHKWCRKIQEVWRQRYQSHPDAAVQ
Chain of UniProt Q15269 (Q15269 whole entry, looked up): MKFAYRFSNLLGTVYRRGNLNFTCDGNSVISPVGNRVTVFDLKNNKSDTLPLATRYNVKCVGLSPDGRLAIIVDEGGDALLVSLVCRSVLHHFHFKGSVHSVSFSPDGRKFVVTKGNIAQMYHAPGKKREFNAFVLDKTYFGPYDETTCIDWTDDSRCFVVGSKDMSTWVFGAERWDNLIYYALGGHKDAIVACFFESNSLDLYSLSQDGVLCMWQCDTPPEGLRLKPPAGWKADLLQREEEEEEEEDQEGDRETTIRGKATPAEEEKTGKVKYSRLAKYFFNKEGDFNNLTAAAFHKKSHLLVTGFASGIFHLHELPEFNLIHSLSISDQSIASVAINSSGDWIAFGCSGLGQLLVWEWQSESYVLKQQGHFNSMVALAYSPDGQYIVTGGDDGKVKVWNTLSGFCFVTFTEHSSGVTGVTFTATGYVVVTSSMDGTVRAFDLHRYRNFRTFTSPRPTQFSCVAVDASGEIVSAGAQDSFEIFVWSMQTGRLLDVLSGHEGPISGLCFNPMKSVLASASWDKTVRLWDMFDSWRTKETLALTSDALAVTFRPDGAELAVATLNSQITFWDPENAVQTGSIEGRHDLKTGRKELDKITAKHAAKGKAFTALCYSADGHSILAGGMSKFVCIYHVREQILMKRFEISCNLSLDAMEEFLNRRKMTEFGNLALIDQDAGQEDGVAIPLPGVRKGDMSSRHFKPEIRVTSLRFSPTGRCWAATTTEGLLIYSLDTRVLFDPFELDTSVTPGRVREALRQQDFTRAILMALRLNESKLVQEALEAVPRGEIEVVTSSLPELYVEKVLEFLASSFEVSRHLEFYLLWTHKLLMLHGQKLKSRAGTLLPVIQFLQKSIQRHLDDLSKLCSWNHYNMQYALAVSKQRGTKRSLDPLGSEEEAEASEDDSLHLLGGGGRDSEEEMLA
Chain of UniProt Q99755 (Q99755 whole entry, looked up): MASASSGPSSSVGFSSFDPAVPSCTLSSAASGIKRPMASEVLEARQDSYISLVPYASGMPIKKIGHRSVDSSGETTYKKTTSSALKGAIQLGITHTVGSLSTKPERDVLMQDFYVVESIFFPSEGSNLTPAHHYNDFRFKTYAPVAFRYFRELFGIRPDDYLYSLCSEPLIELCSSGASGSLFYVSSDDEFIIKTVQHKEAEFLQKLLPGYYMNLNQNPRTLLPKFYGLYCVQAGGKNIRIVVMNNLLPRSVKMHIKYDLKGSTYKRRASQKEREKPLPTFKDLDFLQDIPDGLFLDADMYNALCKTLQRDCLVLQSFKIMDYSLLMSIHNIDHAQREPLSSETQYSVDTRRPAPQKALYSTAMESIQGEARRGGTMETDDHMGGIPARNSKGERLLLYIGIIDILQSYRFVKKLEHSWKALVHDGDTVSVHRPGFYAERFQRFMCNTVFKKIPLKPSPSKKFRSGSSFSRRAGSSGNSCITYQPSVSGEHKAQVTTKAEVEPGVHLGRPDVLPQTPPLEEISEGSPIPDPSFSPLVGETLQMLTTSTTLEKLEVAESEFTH
Chain of UniProt Q6EEV4 (Q6EEV4 whole entry, looked up): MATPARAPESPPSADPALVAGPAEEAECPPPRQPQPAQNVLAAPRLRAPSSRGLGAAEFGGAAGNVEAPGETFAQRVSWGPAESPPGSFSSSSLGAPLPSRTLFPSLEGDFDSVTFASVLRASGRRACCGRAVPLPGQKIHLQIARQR
Chain of UniProt O14744 (O14744 whole entry, looked up): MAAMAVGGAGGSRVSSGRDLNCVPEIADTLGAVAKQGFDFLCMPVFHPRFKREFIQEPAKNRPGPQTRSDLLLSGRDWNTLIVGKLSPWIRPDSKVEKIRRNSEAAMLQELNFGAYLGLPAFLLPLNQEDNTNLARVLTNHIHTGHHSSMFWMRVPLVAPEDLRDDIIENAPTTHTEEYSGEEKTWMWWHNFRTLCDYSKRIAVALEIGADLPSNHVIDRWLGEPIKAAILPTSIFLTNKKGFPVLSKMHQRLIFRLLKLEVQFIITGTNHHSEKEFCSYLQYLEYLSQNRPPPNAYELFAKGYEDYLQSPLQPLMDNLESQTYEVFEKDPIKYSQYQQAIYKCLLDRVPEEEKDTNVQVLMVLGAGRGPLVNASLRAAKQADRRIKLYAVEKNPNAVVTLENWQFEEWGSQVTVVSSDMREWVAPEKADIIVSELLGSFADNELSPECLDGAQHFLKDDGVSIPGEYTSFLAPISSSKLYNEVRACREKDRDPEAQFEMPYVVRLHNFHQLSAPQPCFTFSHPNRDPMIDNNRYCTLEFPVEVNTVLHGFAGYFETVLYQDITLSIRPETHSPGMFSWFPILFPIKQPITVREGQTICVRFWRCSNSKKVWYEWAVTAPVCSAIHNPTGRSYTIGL

Target | log2 fold change [1] | log2 fold change [2] | log2 fold change [3] | log2 fold change [4] | log2 fold change [5]
PICALM (UniProt H0YEH1) | -0.048 | 0.037 | -0.045 | -0.075 | -0.237
PHKG1 isoform 2 (UniProt Q16816) | 0.053 | -0.342 | 0.259 | -0.123 | -0.002
PIK3R1 (UniProt P27986) | -0.035 | -0.206 | 0.213 | 0.022 | 0.03
PRKD3 (UniProt O94806) | -0.116 | -0.182 | 0.224 | 0.076 | 0.013
PRKD2 isoform 3 (UniProt Q9BZL6) | -0.043 | -0.326 (active) | 0.051 | 0.088 | 0.052
PI4K2B (UniProt Q8TCG2) | -0.038 | -0.054 | 0.041 | 0.011 | 0.014
PIP4K2A (UniProt P48426) | 0.027 | 0.024 | 0.225 | 0.007 | -0.029
PPME1 isoform 4 (UniProt Q9Y570) | -0.02 | -0.03 | 0.013 | 0.005 | 0.031
PI4KA (UniProt P42356) | -0.011 | -0.426 (active) | 0.077 | 0.004 | 0.031
PIP4K2B (UniProt P78356) | 0.005 | 0.074 | 0.221 | 0.073 | -0.013
PGGT1B (UniProt P53609) | -0.038 | 0.08 | 0.109 | -0.029 | -0.054
PRPH isoform 2 (UniProt P41219) | 0 | 0.112 | 0.001 | -0.098 | -0.052
PFAS (UniProt O15067) | 0.029 | -0.272 (active) | 0.022 | 0.031 | 0.016
PHLDB1 (UniProt Q86UU1) | 0.022 | -0.357 (active) | 0.012 | 0.128 | 0.008
PUS3 (UniProt Q9BZE2) | 0.051 | -0.527 (active) | 0.11 | 0.017 | -0.041
PIK3CB (UniProt P42338) | -0.041 | -0.395 | 0.321 | -0.046 | 0.038
PTGS1 isoform 6 (UniProt P23219) | -0.013 | 0.05 | -0.033 | 0.003 | -0.017
PGPEP1 (UniProt Q9NXJ5) | 0 | -0.526 (active) | 0.009 | 0.012 | -0.049
PPM1H (UniProt Q9ULR3) | -0.004 | 0.206 | -0.05 | -0.045 | -0.002
PRMT5 (UniProt O14744) | 0.012 | 0.013 | -0.037 | 0.001 | 0.013

Target | log2 fold change [1] | log2 fold change [2] | log2 fold change [3] | log2 fold change [4] | log2 fold change [5]
PLA2G4B isoform 6 (UniProt P0C869) | -0.008 | 0.002 | -0.017 | 0.264 | 0.06
PDPK1 (UniProt O15530) | -0.056 | -0.246 | 0.09 | 0.004 | -0.007
POLR3E (UniProt Q9NVU0) | -0.017 | -0.263 (active) | -0.023 | 0.027 | -0.004
PHKG2 (UniProt P15735) | -0.029 | 0.013 | 0.008 | -0.022 | 0.026
POLB (UniProt P06746) | 0.027 | -0.302 (active) | -0.106 | -0.023 | 0.022
PWP2 (UniProt Q15269) | 0.007 | -0.547 (active) | 0.029 | -0.014 | 0.019
PFKFB2 (UniProt O60825) | -0.007 | -0.39 (active) | 0.033 | 0.026 | 0.018
PLEKHA5 isoform 6 (UniProt Q9HAU0) | -0.029 | -0.305 (active) | -0.003 | -0.016 | 0.022
PPIL2 (UniProt Q13356) | 0.015 | -0.32 (active) | 0.019 | -0.009 | 0.014
POC5 (UniProt Q8NA72) | -0.128 | -0.36 (active) | -0.021 | 0.02 | -0.184
PDXK (UniProt O00764) | -0.005 | 0.073 | -0.008 | 0.026 | -0.009
PMS1 (UniProt P54277) | 0.01 | -0.342 (active) | 0.018 | 0.026 | -0.011
PRAME (UniProt P78395) | 0.025 | -0.283 (active) | 0.043 | 0.004 | 0.048
PXMP4 (UniProt Q9Y6I8) | 0.038 | 0.295 | 0.134 | 0.021 | -0.004
PNPLA4 (UniProt P41247) | -0.012 |  |  | -0.093 | -0.046
PYGO2 (UniProt Q9BRQ0) |  | 0.151 | -0.067 | -0.003 | 0.269 (active)
PPP1R14C (UniProt Q8TAE6) | -0.061 |  |  |  | -0.046
PHC1 (UniProt P78364) | 0.042 |  |  | 0.151 | 0.073
POLR2F (UniProt U3KPV3) |  |  |  |  | -0.113
PRADC1 (UniProt Q9BSG0) |  | 0.07 | -0.041 | -0.012 | 

Target | log2 fold change [1] | log2 fold change [2] | log2 fold change [3] | log2 fold change [4] | log2 fold change [5]
PRG4 (UniProt Q92954) |  |  |  | -0.145 | 
NA (UniProt Q4G0T1) |  | -0.027 | 0.092 | -0.036 | 
PPP2R5C isoform 4 (UniProt Q13362) | 0.075 | 0.082 | -0.067 | 0.074 | -0.012
POM121C (UniProt A8CG34) |  | 0.077 | -0.196 |  | 
PLXND1 (UniProt Q9Y4D7) |  | -0.132 | 0.174 | 0.018 | 
PPP2R3C (UniProt Q969Q6) | -0.019 | -0.362 | 0.086 |  | 0.074
PHKB isoform 3 (UniProt Q93100) | -0.023 | -0.288 (active) | 0.07 | 0.016 | 0.023
PHF14 (UniProt O94880) | -0.062 |  |  |  | 0.039
PPP1R11 (UniProt O60927) |  | -0.31 (active) | 0.034 | 0.028 | -0.029
PICALM (UniProt H0YCY1) |  | 0.202 | -0.07 |  | 
PFN1 (UniProt I3L3D5) |  |  |  |  | -0.194
PCBP2 (UniProt F8VRH0) |  | -0.982 (active) | -0.441 | 0.006 | 
PPP4R2 (UniProt Q9NY27) | -0.007 | -0.053 | -0.016 | 0.023 | -0.001
PIP5K1A (UniProt Q99755) |  | -0.014 | -0.033 | 0.047 | 
PIM1 isoform 2 (UniProt P11309) | 0.098 | -0.188 | 0.212 | 0.019 | 0.008
PRMT7 (UniProt Q9NVM4) | -0.017 | -0.174 | -0.011 | 0.04 | -0.018
POLR2G (UniProt P62487) | 0.001 | 0.116 | -0.043 | -0.03 | 0.014
POLR2M (UniProt Q6EEV4) | 0.146 | -0.019 | -0.069 | 0.06 | -0.022
PIP4K2C (UniProt Q8TBX8) | 0.021 | -0.07 | 0.425 (active) | 0.063 | 0.004
